Laboratory results as given in PubChem BioAssay (EPA / NIEHS).
Several values for one entry are separate records, joined by “and”; a condition that tells them apart may be missing. Equal entries are not always repeated. Some compounds were tested as several samples or in several runs, with calls that do not always agree. Activity calls are given as the source filed them. How the source made its calls: active means hit-call score of the fitted dose curve at least 0.9, where 1 is the maximum; inactive means score below 0.9.

How the values were obtained:
[1] = ATG_GRE_CIS: Attagene CIS-FACTORIAL HepG2 Assay for human Glucocorticoid Response Elements (GRE) (AID 2282947); conditions: HepG2 GRE cis-reporter, Attagene multiplex mRNA; actives raise or lower the signal
Method in brief: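 Following 24 h chemical exposure of transiently transfected HepG2 cells, total RNA was reverse-transcribed and reporter cDNA amplified, fluorescently labelled and sized by capillary electrophoresis. Signal gain or loss was fitted relative to DMSO vehicle.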

[2] = ATG_ISRE_CIS: Attagene CIS-FACTORIAL HepG2 Assay for human Interferon Regulatory Factor 1 (IRF1) binding to an Interferon-Stimulated Response Element (ISRE) (AID 2282948); conditions: HepG2 ISRE cis-reporter (Attagene), mRNA transcription readout; actives raise or lower the signal
Method in brief: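 Quantitation relies on labelled RT-PCR fragments separated by capillary electrophoresis. Human HepG2 cells bearing cis-promoter reporter constructs were treated 24 h; DMSO served as baseline for bidirectional fitting.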

[3] = ATG_M_32_CIS: Attagene CIS-FACTORIAL HepG2 Assay for M32 Transcription Factor (Internal Marker) (AID 2282949); conditions: HepG2 Attagene cis-factorial M32 reporter, mRNA; actives raise or lower the signal;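 further: background control marker of the multiplexed CIS panel rather than a real target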
Method in brief: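 HepG2 cells transiently transfected with multiplexed cis-regulated reporter units, dosed 24 h. Reporter mRNA quantified by RT-PCR, 6-FAM labelling, HpaI digestion and capillary electrophoresis; bidirectional fit vs DMSO.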

[4] = ATG_M_06_CIS: Attagene CIS-FACTORIAL HepG2 Assay for M06 Transcription Factor (Internal Marker) (AID 2282950); conditions: HepG2 Attagene CIS-FACTORIAL M06 internal marker reporter; actives raise or lower the signal
Method in brief: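 Cells (HepG2, transiently carrying cis-driven reporter units) receive chemical for 24 h before RNA isolation. Reporter cDNA is PCR-amplified, FAM-labelled by primer extension, HpaI-digested and sized on a capillary analyser.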

[5] = target: Hypoxia-inducible factor 1-alpha (Homo sapiens) (UniProt Q16665); assay: ATG_HIF1a_CIS: Attagene CIS-FACTORIAL HepG2 Assay for human Hypoxia Inducible Factor 1 (HIF1A) (AID 2282951); conditions: HepG2 Attagene cis-factorial HIF1a reporter transcription; actives raise or lower the signal
Sequence of Hypoxia-inducible factor 1-alpha (Homo sapiens) (Q16665 whole entry, looked up): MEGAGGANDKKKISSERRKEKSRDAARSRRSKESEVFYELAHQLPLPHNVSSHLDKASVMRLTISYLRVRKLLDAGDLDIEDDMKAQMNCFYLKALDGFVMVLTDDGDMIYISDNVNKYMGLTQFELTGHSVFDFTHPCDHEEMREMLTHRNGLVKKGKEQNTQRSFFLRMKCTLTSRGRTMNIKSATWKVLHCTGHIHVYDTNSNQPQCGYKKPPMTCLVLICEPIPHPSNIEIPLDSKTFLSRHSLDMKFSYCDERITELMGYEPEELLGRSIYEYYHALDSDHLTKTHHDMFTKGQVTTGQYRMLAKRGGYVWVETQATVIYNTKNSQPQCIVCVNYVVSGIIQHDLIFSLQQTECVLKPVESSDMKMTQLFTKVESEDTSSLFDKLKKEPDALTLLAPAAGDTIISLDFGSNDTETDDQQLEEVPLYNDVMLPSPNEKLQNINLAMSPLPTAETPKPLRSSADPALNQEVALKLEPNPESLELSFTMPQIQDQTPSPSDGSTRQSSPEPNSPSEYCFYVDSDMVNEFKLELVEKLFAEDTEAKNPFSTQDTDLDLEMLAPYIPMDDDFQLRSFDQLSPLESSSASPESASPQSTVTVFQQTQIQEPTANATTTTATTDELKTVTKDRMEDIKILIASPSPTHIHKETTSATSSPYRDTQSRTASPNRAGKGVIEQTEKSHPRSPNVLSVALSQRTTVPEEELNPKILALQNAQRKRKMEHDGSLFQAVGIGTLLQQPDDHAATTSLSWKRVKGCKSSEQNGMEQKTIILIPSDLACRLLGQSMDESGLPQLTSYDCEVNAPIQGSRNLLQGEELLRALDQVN
Method in brief: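 Cis-element reporter constructs were transiently transfected into HepG2 cells, which were treated for 24 h; reporter RNA was reverse-transcribed, amplified, labelled and resolved by capillary electrophoresis.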

[6] = target: Hepatocyte nuclear factor 6 (Homo sapiens) (UniProt Q9UBC0); assay: ATG_HNF6_CIS: Attagene CIS-FACTORIAL HepG2 Assay for human Hepatocyte Nuclear Factor 6 (HNF6) (AID 2282952); conditions: HepG2 Attagene cis-factorial HNF6 reporter transcription; actives raise or lower the signal
Sequence of Hepatocyte nuclear factor 6 (Homo sapiens) (Q9UBC0 whole entry, looked up, the tested form may be a part): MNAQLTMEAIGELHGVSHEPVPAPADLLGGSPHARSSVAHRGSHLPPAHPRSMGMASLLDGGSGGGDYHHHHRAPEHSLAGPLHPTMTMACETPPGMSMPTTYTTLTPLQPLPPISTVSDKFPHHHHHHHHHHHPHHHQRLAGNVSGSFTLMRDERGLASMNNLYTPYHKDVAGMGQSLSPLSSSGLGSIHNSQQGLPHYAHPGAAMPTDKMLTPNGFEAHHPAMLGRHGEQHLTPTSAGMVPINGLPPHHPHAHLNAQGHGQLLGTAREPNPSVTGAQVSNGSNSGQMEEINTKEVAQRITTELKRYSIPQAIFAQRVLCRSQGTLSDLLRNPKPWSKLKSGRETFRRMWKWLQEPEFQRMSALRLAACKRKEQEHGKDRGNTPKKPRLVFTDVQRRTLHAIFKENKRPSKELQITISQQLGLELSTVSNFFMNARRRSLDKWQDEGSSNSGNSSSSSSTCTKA
Method in brief: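 Reporter mRNA induction or loss in HepG2 after 24 h exposure; transient cis-MRTU transfection; fragments quantified by capillary electrophoresis; bidirectional analysis, DMSO as negative control.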

[7] = target: Heat shock factor protein 1 (Homo sapiens) (UniProt Q00613); assay: ATG_HSE_CIS: Attagene CIS-FACTORIAL HepG2 Assay for human Heat Shock Transcription Factor 1 (HSE) (AID 2282953); conditions: HepG2 HSE cis-reporter, Attagene RNA transcription; actives raise or lower the signal
Sequence of Heat shock factor protein 1 (Homo sapiens) (Q00613 whole entry, looked up): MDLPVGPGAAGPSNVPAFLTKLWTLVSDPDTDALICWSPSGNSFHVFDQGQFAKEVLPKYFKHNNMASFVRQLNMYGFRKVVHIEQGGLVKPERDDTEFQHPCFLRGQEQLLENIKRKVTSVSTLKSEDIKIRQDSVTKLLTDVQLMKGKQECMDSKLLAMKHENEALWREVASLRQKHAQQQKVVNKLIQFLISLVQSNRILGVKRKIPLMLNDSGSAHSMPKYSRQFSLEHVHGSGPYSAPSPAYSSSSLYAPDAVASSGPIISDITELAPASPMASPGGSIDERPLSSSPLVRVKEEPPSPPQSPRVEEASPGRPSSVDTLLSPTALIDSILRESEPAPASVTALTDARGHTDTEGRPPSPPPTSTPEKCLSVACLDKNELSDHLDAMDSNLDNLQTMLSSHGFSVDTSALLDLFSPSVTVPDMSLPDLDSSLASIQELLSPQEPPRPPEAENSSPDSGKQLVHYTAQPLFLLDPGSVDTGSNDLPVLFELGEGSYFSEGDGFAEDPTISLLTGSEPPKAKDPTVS
Method in brief: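 Liver-derived HepG2 cells carry transiently introduced multiple reporter units governed by cis promoters. Reporter RNA measured 24 h post-dose through reverse transcription, PCR amplification, fluorescent labelling and capillary electrophoresis, normalised to DMSO.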

[8] = ATG_MRE_CIS: Attagene CIS-FACTORIAL HepG2 Assay for human Metal Responsive Element (MRE) (AID 2282954); conditions: HepG2 MRE cis-reporter transcription, Attagene multiplex; actives raise or lower the signal
Method in brief: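 Step one: transfect HepG2 with cis-regulated reporter units. Step two: dose 24 h. Step three: isolate RNA, RT-PCR, 6-FAM label, HpaI digest, capillary electrophoresis. Fit bidirectionally to DMSO.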

[9] = ATG_PBREM_CIS: Attagene CIS-FACTORIAL HepG2 Assay for human Phenobarbital-responsive Enhancer Module (PBREM) (AID 2282955); conditions: HepG2 PBREM cis-reporter, Attagene multiplexed transcription; actives raise or lower the signal
Method in brief: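 Multiplexed cis-reporter readout in human hepatoma HepG2 cells; PBREM-regulated transcript quantified after 24 h exposure by fluorescent RT-PCR fragment analysis. Signal changes up or down fitted relative to DMSO.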

[10] = target: Paired box protein Pax-6 (Homo sapiens) (UniProt P26367); assay: ATG_Pax6_CIS: Attagene CIS-FACTORIAL HepG2 Assay for human Paired Box 6 (PAX6) (AID 2282956); conditions: HepG2 CIS-FACTORIAL PAX6 reporter transcription, RNA readout; actives raise or lower the signal
Sequence of Paired box protein Pax-6 (Homo sapiens) (P26367 whole entry, looked up): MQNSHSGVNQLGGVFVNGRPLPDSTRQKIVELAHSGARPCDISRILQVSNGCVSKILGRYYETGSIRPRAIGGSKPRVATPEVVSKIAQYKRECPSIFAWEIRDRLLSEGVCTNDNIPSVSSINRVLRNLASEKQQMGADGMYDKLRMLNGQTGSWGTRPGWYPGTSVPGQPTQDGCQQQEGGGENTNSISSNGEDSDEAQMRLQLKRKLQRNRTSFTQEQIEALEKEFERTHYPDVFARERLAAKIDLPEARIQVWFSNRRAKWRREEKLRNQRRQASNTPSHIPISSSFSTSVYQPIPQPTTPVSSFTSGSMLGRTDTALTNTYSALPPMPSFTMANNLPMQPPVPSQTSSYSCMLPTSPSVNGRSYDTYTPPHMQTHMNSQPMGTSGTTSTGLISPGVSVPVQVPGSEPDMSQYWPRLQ
Method in brief: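 After twenty-four hours of chemical exposure, transfected HepG2 cells are harvested for RNA. Cis-promoter reporter transcripts are amplified, fluorescently labelled and sized by capillary electrophoresis, with gain and loss of signal scored against DMSO.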

[11] = ATG_PXRE_CIS: Attagene CIS-FACTORIAL HepG2 Assay for human Pregnane X Receptor Element (PXRE) (AID 2282957); conditions: HepG2 Attagene CIS-FACTORIAL PXRE reporter, mRNA; actives raise or lower the signal
Method in brief: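 Transiently transfected HepG2 cells were dosed and incubated for 24 h. RNA was then isolated, DNase-treated, reverse-transcribed and reporter sequences amplified. Labeled, HpaI-digested fragments were quantified by capillary electrophoresis against DMSO.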

[12] = ATG_PPRE_CIS: Attagene CIS-FACTORIAL HepG2 Assay for human Peroxisome Proliferator-activated Response Element (PPRE) (AID 2282958); conditions: HepG2 PPRE cis-element reporter, Attagene transcription factor profiling; actives raise or lower the signal
Method in brief: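 DMSO served as negative control and baseline for bidirectional curve fitting. Signal came from PPRE-regulated reporter mRNA in HepG2 cells, measured 24 h post-dosing by RT-PCR, 6-FAM primer extension and capillary electrophoresis.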

[13] = ATG_RORE_CIS: Attagene CIS-FACTORIAL HepG2 Assay for human RAR-related Orphan Receptor Element (RORE) (AID 2282959); conditions: HepG2 Attagene cis-factorial RORE reporter, mRNA; actives raise or lower the signal
Method in brief: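 Transfect HepG2 with MRTUs; treat 24 h; extract RNA; RT with oligo(dT); PCR with reporter-specific primers; 6-FAM primer extension; HpaI digest 2 h at 37 C; capillary electrophoresis. Fit vs DMSO, bidirectional.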

[14] = ATG_Sox_CIS: Attagene CIS-FACTORIAL HepG2 Assay for human SRY-box transcription factor (SOX) (AID 2282960); conditions: HepG2 Attagene cis-factorial SOX reporter, mRNA; actives raise or lower the signal
Method in brief: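 Fluorescence-labelled cDNA fragments from reporter transcripts, sized by CE, give the signal. Cells: HepG2, transiently transfected with cis-regulated reporter units. Exposure 24 h; DMSO negative control; bidirectional curve fitting.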

[15] = target: Transcription factor Sp1 (Homo sapiens) (UniProt P08047); assay: ATG_Sp1_CIS: Attagene CIS-FACTORIAL HepG2 Assay for human Specificity Protein 1 (Sp1) (AID 2282961); conditions: HepG2 Sp1 cis-reporter transcription, actives raise or lower the signal
Sequence of Transcription factor Sp1 (Homo sapiens) (P08047 whole entry, looked up): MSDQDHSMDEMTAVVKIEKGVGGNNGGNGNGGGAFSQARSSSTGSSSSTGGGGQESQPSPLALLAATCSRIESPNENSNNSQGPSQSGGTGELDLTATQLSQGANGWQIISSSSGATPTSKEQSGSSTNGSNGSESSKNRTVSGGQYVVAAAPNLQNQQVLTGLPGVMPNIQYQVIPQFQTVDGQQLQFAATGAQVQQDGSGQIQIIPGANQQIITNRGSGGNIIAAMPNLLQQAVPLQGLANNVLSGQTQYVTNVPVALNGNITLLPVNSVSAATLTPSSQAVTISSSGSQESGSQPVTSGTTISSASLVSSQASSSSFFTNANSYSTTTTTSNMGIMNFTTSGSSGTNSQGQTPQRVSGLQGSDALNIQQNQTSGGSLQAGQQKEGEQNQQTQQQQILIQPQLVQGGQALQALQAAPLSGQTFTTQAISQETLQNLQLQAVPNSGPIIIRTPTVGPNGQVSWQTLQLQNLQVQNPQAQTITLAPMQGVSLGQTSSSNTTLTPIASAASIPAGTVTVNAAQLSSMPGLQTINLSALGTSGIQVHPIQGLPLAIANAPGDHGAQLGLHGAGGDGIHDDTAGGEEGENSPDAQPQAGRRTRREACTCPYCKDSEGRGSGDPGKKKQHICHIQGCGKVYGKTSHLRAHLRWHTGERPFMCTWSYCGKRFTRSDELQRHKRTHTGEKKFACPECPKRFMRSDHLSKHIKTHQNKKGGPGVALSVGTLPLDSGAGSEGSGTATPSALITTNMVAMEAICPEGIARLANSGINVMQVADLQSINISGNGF
Method in brief: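 Chemicals are dosed onto HepG2 cells transfected with multiple cis-promoter reporter constructs, and after 24 h reporter RNA is reverse-transcribed, PCR-amplified and resolved by capillary electrophoresis for fluorescence quantitation; activity is scored up or down against DMSO.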

[16] = ATG_SREBP_CIS: Attagene CIS-FACTORIAL HepG2 Assay for human Sterol Regulatory Element Binding (SREBP) (AID 2282962); conditions: HepG2 Attagene cis-factorial SREBP reporter, mRNA; actives raise or lower the signal
Method in brief: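 Twenty-four hours after chemical dosing of transfected HepG2 cultures, reporter RNA was converted to cDNA, amplified, end-labelled with 6-FAM and resolved by capillary electrophoresis. Responses were fitted relative to DMSO.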

[17] = target: Signal transducer and activator of transcription 3 (Homo sapiens) (UniProt P40763); assay: ATG_STAT3_CIS: Attagene CIS-FACTORIAL HepG2 Assay for human Signal Transducer and Activator of Transcription 3 (STAT3) (AID 2282963); conditions: HepG2, Attagene cis-factorial STAT3 reporter transcription; actives raise or lower the signal
Sequence of Signal transducer and activator of transcription 3 (Homo sapiens) (P40763 whole entry, looked up): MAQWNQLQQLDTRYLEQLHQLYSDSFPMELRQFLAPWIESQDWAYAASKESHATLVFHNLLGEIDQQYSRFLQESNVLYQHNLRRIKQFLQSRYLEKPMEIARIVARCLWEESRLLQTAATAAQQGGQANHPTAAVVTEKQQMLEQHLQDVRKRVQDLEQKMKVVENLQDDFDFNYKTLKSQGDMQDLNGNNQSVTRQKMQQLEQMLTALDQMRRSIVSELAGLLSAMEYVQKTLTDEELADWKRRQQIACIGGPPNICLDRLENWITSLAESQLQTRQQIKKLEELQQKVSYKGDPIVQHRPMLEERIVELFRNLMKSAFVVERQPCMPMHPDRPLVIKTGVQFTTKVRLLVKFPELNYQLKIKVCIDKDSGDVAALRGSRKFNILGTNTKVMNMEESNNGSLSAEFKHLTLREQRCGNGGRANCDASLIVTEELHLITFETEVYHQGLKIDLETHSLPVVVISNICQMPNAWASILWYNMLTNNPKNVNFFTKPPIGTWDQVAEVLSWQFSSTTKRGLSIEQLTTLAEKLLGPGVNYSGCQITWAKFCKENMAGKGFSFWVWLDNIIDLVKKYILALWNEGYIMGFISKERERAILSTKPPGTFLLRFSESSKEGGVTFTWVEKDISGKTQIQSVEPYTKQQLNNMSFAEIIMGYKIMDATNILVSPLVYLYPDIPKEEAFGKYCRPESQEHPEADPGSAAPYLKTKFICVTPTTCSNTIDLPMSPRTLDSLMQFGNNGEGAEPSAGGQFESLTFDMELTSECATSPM
Method in brief: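 Transcript-level reporter assay. HepG2 transient MRTU transfection, 24 h exposure, fluorescence detection after RT-PCR and CE; DMSO baseline.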

[18] = ATG_TA_CIS: Attagene CIS-FACTORIAL HepG2 Assay for human TA Basal Promoter (AID 2282964); conditions: HepG2 Attagene CIS-factorial TA basal promoter reporter; actives raise or lower the signal
Method in brief: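 Background internal-marker endpoint from a 52-component HepG2 cis-reporter panel. Cells treated 24 h; reporter transcripts quantified via RT-PCR and CE fluorescence against DMSO baseline.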

[19] = ATG_TCF_b_cat_CIS: Attagene CIS-FACTORIAL HepG2 Assay for human T-Cell-Factor with beta-catenin (TCF/b-cat) (AID 2282965); conditions: HepG2 TCF/beta-catenin cis-reporter transcription, actives raise or lower the signal
Method in brief: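 In this cis-format system, transfected HepG2 cells report endogenous transcription factor activity. Readout after 24 h exposure is reporter transcript abundance from RT-PCR and capillary electrophoresis, analysed for gain or loss of signal versus DMSO.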

Measured: AC50

O=C1O[C@H]([C@@H](O)CO)C(O)=C1O
active: [11] 184 µM and 54.4 µM
inactive: all other assays above

Cc1oc2c(NC(=O)c3c(Cl)cccc3Cl)cccc2c1C(C)(C)O
active: [2] 26.8 µM | [5] 37.8 µM | [7] 177 µM | [8] 129 µM | [9] 6.18 µM | [10] 85.7 µM | [12] 71.8 µM | [13] 31.6 µM | [16] 6.28 µM | [18] 41.5 µM | [19] 25.4 µM
inactive: [1] | [3] | [4] | [6] | [14] | [15] | [17]

CCN(Cc1cccc(S(=O)(=O)O)c1)c1ccc(C(=C2C=CC(=[N+](CC)Cc3cccc(S(=O)(=O)O)c3)C=C2)c2ccccc2S(=O)(=O)[O-])cc1
not listed: [1]
inactive: all other assays above

CN(C)C(=O)C1(N2CCCCC2)CCN(CC[C@@]2(c3ccc(Cl)c(Cl)c3)CN(C(=O)c3ccccc3)CCO2)CC1
active: [5] 1.01 µM | [11] 170 nM | [16] 0.436 µM | [19] 0.98 µM
inactive: all other assays above

CCCCCCCCOC(=O)c1cc(O)c(O)c(O)c1
active: [5] 16.9 µM
not listed: [11]
inactive: all other assays above

CCCCCc1ccc(N)cc1
inactive: [2] | [3] | [4] | [5] | [6] | [7] | [8] | [9] | [10] | [11] | [12] | [13] | [14] | [15] | [16] | [17] | [18] | [19]
active: [5] 2.57 µM | [8] 46 µM | [11] 72.9 µM and 27.4 µM and 21.2 µM | [19] 8.92 µM and 6.2 µM and 19.5 µM

O=C(O)c1ccccc1C(=O)OCc1ccccc1
not listed: [11]
inactive: all other assays above

OC12N=C(c3ccccc3)SC1Cc1cc(Cl)ccc12 (stereo not drawn)
active: [11] 4270 nM | [12] 0.0507 µM
not listed: [9]
inactive: all other assays above

CO[C@H]1/C=C/O[C@@]2(C)Oc3c(C)c(O)c4c(O)c(c(/C=N/N5CCN(C)CC5)c(O)c4c3C2=O)NC(=O)/C(C)=C\C=C\[C@H](C)[C@H](O)[C@@H](C)[C@@H](O)[C@@H](C)[C@H](OC(C)=O)[C@@H]1C
not listed: [1] | [5] | [11]
inactive: all other assays above

Oc1ccccc1
not listed: [1] | [7]
inactive: all other assays above

CCCCCCCCOc1ccc(C(=O)c2ccccc2)c(O)c1
not listed: [1]
inactive: all other assays above

CC[C@@H]1C[C@H](N(Cc2cc(C(F)(F)F)cc(C(F)(F)F)c2)C(C)=O)c2cc(C(F)(F)F)ccc2N1C(=O)OC(C)C
active: [9] 0.181 µM | [11] 67.6 nM
inactive: all other assays above

COc1cc(C(=O)NC2CCN(C)CC2)ccc1Nc1ncc2c(n1)N(C1CCCC1)CC(F)(F)C(=O)N2C
active: [1] 0.872 µM | [2] 4.8 µM | [8] 2.37 µM | [10] 3.75 µM | [13] 3.55 µM | [15] 0.525 µM | [16] 1.56 µM | [19] 4.26 µM
not listed: [11]
inactive: all other assays above

CCCCCCCCCCCO
not listed: [1] | [7]
inactive: all other assays above

O=C(O)Cn1c(=O)n(Cc2ccc(Br)cc2F)c(=O)c2ccc(Cl)cc21
active: [11] 8540 nM
not listed: [12]
inactive: all other assays above
